Shown are actives, neighbours in structure and some others; about 3.2% of the full set was active somewhere.
FBA Mtb inh: Mtb FBA enzyme inhibitors, primary screen, biochemical, fluorescence, strain H37Rv. inhibition, % at 1 µM. hit rate 2.3% among 360,000. purified M. tuberculosis FBA, fluorescence read-out; in the data active = inhibition above about 27%;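 note: 0% = vehicle and 100% = reference inhibitor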
Target sequence (P9WQA3 whole entry, looked up): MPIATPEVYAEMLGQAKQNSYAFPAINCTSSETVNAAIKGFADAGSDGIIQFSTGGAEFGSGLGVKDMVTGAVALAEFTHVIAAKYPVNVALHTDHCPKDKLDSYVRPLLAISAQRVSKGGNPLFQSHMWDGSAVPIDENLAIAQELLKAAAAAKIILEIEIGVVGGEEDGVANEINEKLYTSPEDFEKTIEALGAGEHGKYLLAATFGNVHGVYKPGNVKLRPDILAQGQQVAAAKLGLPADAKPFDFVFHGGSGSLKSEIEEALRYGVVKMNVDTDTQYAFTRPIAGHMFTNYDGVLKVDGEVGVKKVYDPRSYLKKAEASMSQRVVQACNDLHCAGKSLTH
GDH-TPI counter-1: GDH-TPI coupling enzyme inhibitors, primary screen, artefact control for M. tuberculosis FBA inhibitor project, biochemical, absorbance, full deck; GDH-TPI coupled enzyme counterscreen, NADH absorbance; inhibition, % at 4.8 µM; hit rate 1.2% among 360,000; AID 588335, 2011; in the data active = inhibition above about 30%;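 note: 0% = DMSO wells and 100% = wells lacking the enzyme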
UGM FP inh: M. tuberculosis UGM enzyme inhibitors, primary screen, biochemical, fluorescence polarization, single point. hit rate 0.06% among 320,000. purified UGM, fluorescence polarization probe displacement. UDP-galactopyranose mutase (Mycobacterium tuberculosis (strain ATCC 25618 / H37Rv)), …. inhibition, % at 10 µM; in the data active = inhibition above about 10%, passing the limit was not always enough
Target sequence (P9WIQ1 whole entry, looked up): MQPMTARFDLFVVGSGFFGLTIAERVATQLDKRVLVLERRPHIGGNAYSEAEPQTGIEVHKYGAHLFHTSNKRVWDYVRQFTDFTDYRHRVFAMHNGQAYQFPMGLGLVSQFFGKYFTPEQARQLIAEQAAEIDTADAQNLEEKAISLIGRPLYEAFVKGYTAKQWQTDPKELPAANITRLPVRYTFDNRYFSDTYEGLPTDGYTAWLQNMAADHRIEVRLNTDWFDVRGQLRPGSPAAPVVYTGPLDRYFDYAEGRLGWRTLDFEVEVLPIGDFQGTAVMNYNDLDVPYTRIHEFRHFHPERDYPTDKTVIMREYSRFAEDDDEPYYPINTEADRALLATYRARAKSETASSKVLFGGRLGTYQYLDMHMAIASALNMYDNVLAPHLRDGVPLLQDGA
Mtb bLac sens: beta-lactam sensitization of Mtb H37Rv, H37Rv; M. tuberculosis H37Rv growth with meropenem, percent inhibition; inhibition, % at 25 µM; hit rate 0.27% among 330,000; AID 434955, 2010;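 note: growth measured after seven days incubation then overnight dye step; 0% = bacteria only wells and 100% = bacteria with antibiotic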
SSB-PriA inh: inhibitors of Klebsiella pneumoniae PriA binding to SSB C-terminal tail, primary screen, biochemical, AlphaScreen | inhibition, % at 33 µM | AID 1272365, 2023 | AlphaScreen SSBct-PriA binding, biotinylated peptide | hit rate 0.6% among 430,000 | PriA–SSB C-terminal tail interaction (Klebsiella pneumoniae); in the data active = inhibition mostly above about 37%, no sharp cut-off; inactive = mostly below about 20%;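 note: plate controls were negative control peptide for no effect and reference peptide for full effect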
Rv3671c inh: Rv3671c serine protease inhibitors, primary screen, biochemical, fluorescence polarization, M. tuberculosis H37Rv; P9WHR9; inhibition, % at 5.96 µM; hit rate 0.048% among 320,000; AID 2606, 2010; in the data active = inhibition above about 38%;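 note: extracellular domain of Rv3671c used as enzyme; 0% = enzyme with DMSO and 100% = no enzyme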
Mtb FBA confirm: M. tuberculosis aldolase blockers, biochemical, fluorescence, strain H37Rv, confirmation; purified M. tuberculosis FBA, fluorescence read-out; shares compounds with FBA Mtb inh; AID 651616, 2012; hit rate 78% among 5,600; inhibition, % at 1 µM; in the data active = inhibition above about 27%;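 note: 0% = vehicle wells and 100% = reference inhibitor wells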
GDH-TPI counter-2: GDH-TPI coupling enzyme inhibitors, artefact control for M. tuberculosis FBA inhibitor project, biochemical, fluorescence, high throughput. AID 652141, 2013. GDH-TPI coupled enzyme counterscreen. inhibition, % at 1 µM. hit rate 81% among 5,600. shares compounds with FBA Mtb inh; in the data active = inhibition above about 10%
GDH-TPI DR: GDH-TPI coupling enzyme inhibitors, dose response, artefact control for M. tuberculosis FBA inhibitor project, biochemical, fluorescence, IC50; shares compounds with FBA Mtb inh; GDH-TPI coupled enzyme assay, artifact counterscreen; IC50, µM; hit rate 79% among 170
* hit, by the source's call; · = no result shown; + = active, no number. Unless noted, the rule behind the calls is not given here.

SMILES | FBA Mtb inh | GDH-TPI counter-1 | UGM FP inh | Mtb bLac sens | SSB-PriA inh | Rv3671c inh | Mtb FBA confirm | GDH-TPI counter-2 | others
COC(=O)C1=CN(C2CC2)C=C(C(=O)OC)C1c1ccc(C(=O)OC)cc1 | 44.4* | -0.9 | -1.9 | 1.8 | -11.2 | -2.2 | -1.2 | -2.4
COCCCn1c2nc3ccccc3nc2c2c(=O)n(CC3CCCO3)cnc21 (stereo not drawn) | 78.6* | 20.6 | -2.5 | -3.2 | 4.3 | 5.5 | 0.1 | -2.3
CC(C)(C)c1cc(CCCSCCCc2cc(C(C)(C)C)c(O)c(C(C)(C)C)c2)cc(C(C)(C)C)c1O | · | · | · | · | -8.0 | · | · | ·
O=C(O)c1c(-c2ccccc2)c2oc3ccccc3c2[nH]c1=O | 107.9* | 17.0 | 2.0 | 11.8 | -3.0 | -6.5 | 89.7* | 70.4*
CCC(C)(C)n1nnnc1CN(Cc1ccco1)Cc1cc2cc3c(cc2[nH]c1=O)OCO3 | 35.4* | 14.3 | -1.4 | 4.0 | -11.4 | -2.8 | 90.1* | 96.9*
Clc1c(CSc2nc3ccccc3o2)nc2ccccn12 | 0.0 | 8.4 | -3.4 | -2.6 | 0.5 | 6.1 | · | ·
COCCNc1nc(SC)nc2sc3c(c12)CCN(C)C3 | 80.3* | -4.0 | -1.8 | 2.9 | 5.7 | -5.3 | 196.2* | 176.6*
O=C(O)COc1c(-c2ccco2)oc2ccccc2c1=O | 46.2* | 24.5 | 0.0 | -3.2 | -0.3 | -8.0 | + | +
CC(=O)N1CCC2(CC1)CC(=O)c1cc(OCC(=O)N3CCOCC3)ccc1O2 | 69.7* | 9.9 | 3.1 | 0.0 | -12.1 | -7.1 | 66.8* | 67.0*
Cc1cc(=O)oc2c(C)c(OC(C)C(=O)NCCCn3ccnc3)ccc12 (stereo not drawn) | 16.2 | 7.0 | -0.6 | 9.4 | -15.7 | 8.9 | · | ·
COc1ccc(-c2cc3nc(NCCCN(C)C)n(C)c(=O)c3s2)cc1OC | 46.8* | 19.9 | · | · | · | · | 128.7* | 86.3*
CCOc1ccc(Cc2onc3c2C(=O)CC(C)(C)C3)cc1OCC | 1.8 | -1.9 | 0.3 | -2.6 | -15.3 | 0.5 | · | ·
CC(CC(=O)Nc1ccc2c(c1)c(=O)n(C)n2-c1ccc2ccccc2c1)C(F)(F)F (stereo not drawn) | 6.4 | 7.5 | · | · | · | · | · | ·
CN1CCN(CCCNC(=O)c2ccc(/C=C3\Oc4ccccc4N(Cc4ccccc4F)C3=O)cc2)CC1 | 54.9* | 17.4 | -0.6 | 40.9 | 4.3 | -76.5 | -0.6 | -3.7
Cc1cc(N2CCCC2)nc2ccc(NC(=S)NC(C)C)cc12 | 30.7* | 17.9 | 2.2 | -11.3 | 15.8 | 5.8 | 23.6 | 15.7*
Cc1ccc2nc(NCCNC(=O)c3ccccc3)c(C#N)cc2c1 | 48.1* | 3.0 | -3.8 | -5.5 | -16.4 | -2.2 | 188.6* | 144.2*
COc1ccccc1CC(=O)N1CCN(c2ccccn2)CC1 | 6.5 | -1.9 | 5.3 | -9.0 | -8.8 | 4.2 | · | ·
O=[N+]([O-])c1ccc(Nc2c3ccccc3nc3ccccc23)cc1 | 50.9* | 10.4 | · | · | 43.3 | · | 100.6* | 83.7*
CCOC(=O)/C(C#N)=C1/C=Nc2ccccc2N1 | -7.3 | -1.6 | 0.3 | 2.4 | · | 1.1 | · | ·
COCCOCCn1c(/C=C/c2ccccc2)nc2ccccc21 | 28.1* | 15.1 | 1.7 | -0.5 | -10.8 | -7.9 | -3.9 | -4.2
O=c1c2[nH]c3ccccc3c2ncn1Cc1ccccc1 | · | · | · | · | -2.0 | · | · | ·
CCN1CCN(c2oc(-c3ccc(OC)cc3)nc2C#N)CC1 | 32.3* | 25.9 | -1.3 | 27.4 | -12.0 | 4.7 | 143.0* | 119.2*
CSc1nc(NCC(C)C)c2c3c(sc2n1)CN(C)CC3 | 48.8* | 10.1 | 4.1 | 5.8 | -3.3 | -1.6 | 58.7* | 57.1*
Cn1c(=O)oc(=O)c2ccccc21 | 93.7* | 17.0 | · | · | -9.2 | · | 134.9* | 116.1*
COc1ccc(Cl)cc1NC(=O)CSc1nccn2nc(-c3ccccc3OC)cc12 | · | · | · | · | -22.0 | · | · | ·
SMILES | FBA Mtb inh | GDH-TPI counter-1 | UGM FP inh | Mtb bLac sens | SSB-PriA inh | Rv3671c inh | Mtb FBA confirm | GDH-TPI counter-2 | others
CCCCCC[n+]1ccccc1/C=C/c1ccc(N(C)C)cc1 | -18.1 | 5.2 | · | · | · | · | · | ·
COCCCNC(=O)Cc1cn(Cc2ccccc2)c2ccccc12 | · | · | · | · | -20.0 | · | · | ·
COc1ccc(C2CC(c3cccc(Br)c3)=NN2c2ccc(S(N)(=O)=O)cc2)cc1 (stereo not drawn) | 102.1* | 14.6 | · | · | -2.7 | · | 42.2* | 30.9*
Cn1c(NCCO)nc2c(c1=O)C1(CCCCC1)Cc1ccccc1-2 | 70.3* | 1.4 | 0.1 | -0.3 | 1.3 | -2.6 | + | +
CCNC(=O)N1CCCC(C(=O)c2ccc3cc(OC)ccc3c2)C1 (stereo not drawn) | 15.6 | 2.7 | 0.6 | 0.2 | -12.4 | -2.1 | · | ·
NS(=O)(=O)c1ccc(CCNC(=O)CSc2cccs2)cc1 | 96.6* | 1.3 | 0.0 | 12.1 | -7.7 | -18.6 | 87.4* | 56.5*
NS(=O)(=O)c1ccc(CNC(=O)c2cc(-c3cccs3)nc3ccccc23)cc1 | 79.9* | 12.0 | -1.6 | -3.2 | 5.1 | -10.8 | 1.5 | 2.1
O=C(c1ccc(Cl)cc1Cl)N1CCN(c2ccc(N3CCCCCC3)nn2)CC1 | · | · | · | · | -2.0 | · | · | ·
CSc1nc(NCCCN(C)C)c2c3c(sc2n1)CN(C)CC3 | · | · | 1.3 | 3.4 | · | · | · | ·
Cc1ncsc1C(=O)N1CCC[C@H](Cc2nc(-c3ccsc3)no2)C1 | · | · | · | · | 0.0 | · | · | ·
CC1CCN(Cc2c(C(=O)NN=Cc3ccccc3O)nnn2-c2nonc2N)CC1 | · | · | · | · | -1.8 | · | · | ·
CCCCNC(=O)c1cc2c(-c3ccc(Cl)cc3)nn(C)c2s1 | 16.1 | 2.4 | 1.0 | 1.3 | -5.1 | -12.5 | · | ·
O=C(NCC(c1ccc(F)cc1)N1CCOCC1)c1cccc(C(F)(F)F)c1 (stereo not drawn) | · | · | · | · | -12.0 | · | · | ·
COc1cc(NC(=O)c2ccccc2Cl)c2ncccc2c1 | 1.4 | 14.0 | 0.8 | 11.7 | -71.1 | -12.3 | · | ·
CC1(C)OC(=CC=Nc2ccc(Cl)cc2)OC1(C)C | 48.8* | 20.0 | -4.8 | -4.5 | 6.4 | 6.5 | + | +
O=C1NC(=NN=Cc2ccc(O)cc2)SC1Cc1ccccc1 (stereo not drawn) | · | · | · | · | -4.0 | · | · | ·
Cn1nc(CN)cc1-c1ccco1 | · | · | · | · | -2.0 | · | · | ·
O=c1[nH]cccc1-c1nc2cc(Cl)ccc2n1Cc1ccccc1 | 76.8* | 1.3 | -0.2 | -2.2 | 3.8 | -4.8 | 5.3 | -1.8

From PubChem
